The source of these data is PubChem BioAssay AID463173 (ICCB-Longwood Screening Facility, Harvard Medical School, 2010).

Among all 52,000 compounds or so, about 4,300 (8.3%) were called active. No stated cut-off is given here; in the data, active means survival mostly below about 52% (no sharp cut-off); inactive means mostly above about 56%. This excerpt belongs to a sample that is enriched for actives.

The test concerns DeltatarO mutant. Put plainly: S. aureus survival, RN4220 and DeltatarO strains – OD600, teichoic acid synthesis inhibitors, primary screen (AID 463173). Conditions: S. aureus RN4220 wild type/DeltatarO growth, OD600, 18 h, active compounds read low, screened at 18.75 µg/mL (by protocol).
Regarding `CCOc1ccccc1CNC(=O)CN(c1ccc(C)cc1)S(=O)(=O)N(C)C`, the survival is 70% (inactive).
On to `O=C(COc1ccccc1F)Nc1ccc2oc(-c3cccc(Cl)c3)nc2c1`, for which the survival was 102% (inactive).
Regarding `CCCOc1cccc(C(=O)N(Cc2sccc2C)C2CCS(=O)(=O)C2)c1` (stereo not given), the survival was 110% (inactive).
Consider `O=C(COc1ccccc1)N(Cc1cccnc1)c1nc2c(F)cc(F)cc2s1`, for which the survival is 84% (inactive).
Under `CCOC(=O)c1c(C)[nH]c(CCC(=O)NCc2ccc(F)cc2)c1C` stands 89% (inactive); under `CCOc1ccccc1NC(=O)C1CCN(S(=O)(=O)c2cccc3nonc23)CC1`, 74% (inactive).
Under `COc1cccc(NC(=O)NCc2ccc3c(c2)CCN3C(=O)c2ccccc2)c1` stands 52% (active); under `Cc1ccc(/C=C(\C#N)c2nc(-c3ccc(-c4ccccc4)cc3)cs2)cc1`, 57% (inactive); under `CCc1ccc(-c2nc(CS(=O)CC(=O)NCCc3ccc(C)cc3)c(C)o2)cc1` (stereo not given), 89% (inactive).
`CC1=C(C(=O)Nc2ccccc2C)C(c2ccc[nH]2)n2ncnc2N1` (stereo not given): the survival was 102% (inactive).
With `COc1ccc(CCNC(=O)c2c(O)nc3ccccn3c2=O)cc1`, the survival is 81% (inactive).
In the case of `COc1cccc(NC(=O)c2sc3nc(C)c(C(=O)Nc4ccc(C)cc4C)c(-c4cccs4)c3c2N)c1`, the survival was 122% (inactive).
`N#C/C(=C\c1ccc(F)cc1)c1nc(-c2ccc(-c3ccccc3)cc2)cs1`: the survival was 69% (inactive).
For `COc1ccc(CCNC(=O)c2ccc3c(c2)nc2n3CCOC2)cc1OC`, the survival is -2% (active).
Under `O=C(CSc1nnc(COc2ccc(Cl)cc2)o1)Nc1ccccc1` stands 51% (inactive).
Under `CC1CCc2onc(C(=O)N3CCN(c4cccc(Cl)c4)CC3)c2C1` (stereo not given) stands 69% (inactive).
On to `Cc1nc(Oc2ccccc2C)c2oc3ccccc3c2n1`, for which the survival was 101% (inactive).
Under `CC1CN(C(=O)N2CCC(C(=O)NC3CCCCCC3)CC2)c2cc(Cl)ccc2O1` (stereo not given) stands 61% (inactive); under `Cc1ccc(-c2nc(CS(=O)CC(=O)N3CCN(c4cccc(Cl)c4)CC3)c(C)o2)cc1` (stereo not given), 46% (inactive).
For `CCCN1C(=O)C2(c3ccccc31)c1c(oc3ccc(C)cc3c1=O)C(=O)N2CCOC` (stereo not given), the survival was 60% (inactive).
Under `Cc1ccc(S(=O)(=O)N2CCCc3cc(NS(=O)(=O)c4ccc(F)cc4)ccc32)cc1` stands 74% (inactive); under `NC(=O)C1CCN(C(=O)C2CCN(S(=O)(=O)c3ccc(-n4cnnn4)cc3)CC2)CC1`, 97% (inactive); under `Cc1nc2nc(NCc3ccccc3Cl)[nH]n2c(=O)c1Cc1ccccc1`, 83% (inactive).
`Cc1cc(NC(=O)N2CC=C(c3c[nH]c4ccccc34)CC2)ccc1Br`: the survival was 81% (inactive).
Under `Cc1ccc2onc(CNC(=O)N3CCN(c4cccc(C)c4C)CC3)c2c1` stands 48% (inactive); under `CCc1ccc(NC(=O)Cn2ccn(-c3cccc(Cl)c3)c(=O)c2=O)cc1`, 61% (inactive).
Under `COc1ccc2c(c1)c1c(c(=O)n(Cc3ccccc3)c(=O)n1CC(=O)NCc1ccccc1)n2C` stands 91% (inactive).
`CCOC(=O)c1ccc(NC(=O)c2c(NCc3sccc3C)sc3c2CCCCC3)cc1`: the survival was 78% (inactive).
For the compound `CCc1ccc(CNC(=O)c2cc3ccccn3n2)cc1`, the survival is 97% (inactive).
Under `O=C(Nc1ccccc1C(F)(F)F)c1ccncc1` stands 91% (inactive); under `CCS(=O)(=O)c1ncc(N(Cc2ccco2)Cc2ccccc2F)c(C(=O)Nc2cccc(Cl)c2)n1`, 60% (inactive); under `CC(C)(Oc1ccc(Br)cc1)C(=O)Nc1cc(-c2nc3ccccc3[nH]2)ccc1Cl`, 76% (inactive).
`COc1cccc(Cc2nc3ccccc3nc2SCC(=O)Nc2cccc(C)c2)c1`: the survival was 94% (inactive).
`Cc1ccc2c(=O)cc(C(=O)Nc3nc4ccc(Cl)cc4s3)oc2c1`: the survival is 25% (active).
As to `Clc1ccccc1CSc1nnc(C2CCNCC2)o1`, the survival is 89% (inactive).
Under `CCCn1c2ccccc2c2cnn(CC(=O)N3CCN(c4ccccc4F)CC3)c(=O)c21` stands -4% (active).
Under `Cc1c(C(=O)N(Cc2cccc(Cl)c2)Cc2ccco2)oc2ccccc12` stands 40% (active); under `CCn1nc(C)c(CCN(C)C(=O)Nc2ccc(C)c(Cl)c2)c1C`, 88% (inactive); under `O=C(NCCCN1CCN(c2ccccc2F)CC1)c1cc2c(s1)-c1ccccc1OC2`, 11% (active).
Under `COc1ccc(NC(=O)C2=C(C)Nc3ncnn3C2c2ccccn2)cc1` (stereo not given) stands 81% (inactive); under `Cc1ccc2nc(CSc3nnc(NC(=O)COc4ccccc4)s3)cc(=O)n2c1`, 67% (inactive).
For `CCOC(=O)c1c(C)c(-c2ccccc2)n(CC(=O)Nc2cc(C)cc(C)c2)c1C`, the survival is 80% (inactive).
Under `CCc1ccccc1Nc1nc2cc(Cl)c(Cl)cc2nc1-n1nc(C)cc1C` stands 89% (inactive); under `CCN(CC)c1ccc(NC(=O)c2cnn3c(C(F)F)cc(-c4ccccc4)nc23)cc1`, 59% (active).
Take `CCC(CC)C(=O)N1c2ccccc2C(C)(c2ccccc2)CC1(C)C` (stereo not given): the survival is -5% (active).
Under `Cc1cc2nn(-c3ccccc3)nc2cc1NC(=O)c1cccc2c(Cl)cccc12` stands 43% (active); under `COc1ccc(C)cc1NC(=O)C(CCSC)NS(=O)(=O)c1ccc2c(c1)oc(=O)n2C` (stereo not given), 95% (inactive); under `Cc1cccc(Cn2c(-c3ccccc3)nc3ccccc32)c1`, -2% (active).
Under `O=C(Nc1nnc(S(=O)(=O)N2CCCCC2)s1)c1ccc(Cl)cc1` stands 37% (active); under `COc1ccc(CCNC(=O)CCn2c(=O)c3ccccc3n(Cc3c(C)cc(C)cc3C)c2=O)cc1OC`, 89% (inactive).
As for `CCOC(=O)c1c(NC(=O)c2ccc(S(=O)(=O)N(CC)CC)cc2)sc2c1CCCCC2`, the survival is 72% (inactive).
On to `CCOC(=O)c1ccc(Nc2nc3ccccc3n3c(C)nnc23)cc1`, for which the survival is 67% (inactive).
For the compound `CCc1ccc(NC(=O)[C@H](Cc2ccccc2)N2Cc3ccccc3C2=O)cc1`, the survival was 88% (inactive).
Under `O=c1oc2ccc3ccccc3c2cc1-c1nnc(Nc2cccc(C(F)(F)F)c2)s1` stands 81% (inactive); under `Cc1ccccc1NC(=O)c1ccc(NC(=O)N2CCSc3ncccc32)cc1`, -2% (active); under `Cc1ccc(-c2nc3nc(C)cc(N4CCN(c5cccc(C)c5C)CC4)n3n2)cc1`, 128% (inactive).
Regarding `COc1ccc(C(=O)Nc2ccc(-c3nc4ncccc4o3)cc2)cc1`, the survival was 78% (inactive).
Under `COC(=O)c1ccc(NC(=O)CSc2ccc(-c3cccs3)nn2)cc1` stands 85% (inactive).
Under `Cc1ccc(N2CC(c3nnc(Cc4ccc(Cl)cc4)o3)CC2=O)cc1` (stereo not given) stands 48% (inactive); under `COc1ccc(CCNC(=O)c2cc3n(n2)C(C(F)(F)F)CC(C2CC2)N3)cc1OC` (stereo not given), 99% (inactive).
In the case of `O=C(CN1C(=O)COc2ccc(S(=O)(=O)N3CCCCCC3)cc21)NCc1ccc(Cl)cc1`, the survival is 113% (inactive).
Under `Cc1ccc(NC(=O)CSc2nnc(-c3cc4occc4n3C)n2-c2ccccc2C)c(C)c1` stands 88% (inactive); under `CSc1ncc(C(=O)NCc2cccc(C)c2)c(-c2ccccc2)n1`, 55% (inactive); under `Cc1nn(C(C)(C)C)c(OC(=O)c2c(F)cccc2F)c1Sc1ccccc1`, 127% (inactive).
As to `Cc1ccc(NC(=O)CCn2c(=O)c3cccn3c3ccccc32)c(Cl)c1`, the survival was 57% (inactive).
Under `Cc1oc(-c2cccc(Cl)c2)nc1CN1CCCC(C(=O)NCc2ccc(Cl)cc2)C1` (stereo not given) stands -1% (active).
Take `Cc1scc(CN2CCN(c3ccccc3F)CC2)c1C`: the survival is 64% (inactive).
Under `Cc1cc(C)cc(NC(=O)C(=O)NCC(c2ccc3c(c2)OCO3)N2CCOCC2)c1` (stereo not given) stands 107% (inactive).
Under `COc1ccc(Cl)cc1NC(=O)CSc1nc2c([nH]c3ccccc32)c(=O)n1-c1ccccc1` stands 81% (inactive).
`Cn1nc(-c2ccccc2F)c2cc(C(=O)NCCc3ccc(Cl)cc3)sc21`: the survival is 76% (inactive).
Under `CC1CCC(C(=O)NC(C(=O)OCC(=O)c2ccccc2)C(C)C)CC1` (stereo not given) stands 75% (inactive).
Under `Cc1cc2c(n1-c1ccc(C(=O)NCc3cccc(Br)c3)cc1)CCC(C)C2` (stereo not given) stands 125% (inactive); under `Cc1ccc(NS(=O)(=O)c2ccc3c(c2)NC(=O)C(C)C(=O)N3)cc1F` (stereo not given), 69% (inactive).
Under `Cc1cc(C)c(NS(=O)(=O)c2ccc3c(c2)NC(=O)CCS3)c(C)c1` stands 76% (inactive); under `Cc1cc(C)c(NC(=O)c2oc3c(c2C)-c2[nH]ncc2CC3)c(C)c1`, 67% (inactive); under `CC(NC(=O)C1CCN(c2nc3ccccc3nc2C(F)(F)F)CC1)c1ccccc1` (stereo not given), 37% (active).
As to `Cc1ccc2nc(SCc3nc(-c4ccc(Cl)cc4)no3)[nH]c2c1`, the survival was 28% (active).
Consider `CCOC(=O)c1c(C)[nH]c(C)c1S(=O)(=O)N1CCCC(C(=O)Nc2ccc(C)c(N(C)C)c2)C1` (stereo not given), for which the survival was 88% (inactive).
Under `Cc1ccc2oc(-c3ccc(C)c(NC(=O)c4ccc(C(C)(C)C)cc4)c3)nc2c1` stands 136% (inactive); under `O=C(Nc1cccc(C(F)(F)F)c1)Nc1nnc(N2CCCCC2)s1`, 82% (inactive).
Regarding `CCCCNC(=O)CCCn1c(=O)c2ccccc2n(Cc2cccc(Cl)c2)c1=O`, the survival was 100% (inactive).
Under `CCCCCn1c(CNC(=O)c2ccc(F)cc2)nc2ccccc21` stands 68% (inactive).
Under `CCOc1ccccc1CN(CCc1ccc2c(c1)OCO2)Cc1ccccn1` stands 77% (inactive).
Under `Cc1cccc(OCCSc2nc3ccccc3n2CC(=O)N2CCCCC2)c1C` stands 28% (active).
As for `Cc1cccc(-c2nc(SCC(=O)Nc3ccc4c(c3)OCO4)c(-c3ccccc3)[nH]2)c1`, the survival is 40% (active).
Under `COCCNC(=O)Cn1nc(-c2ccc(C)cc2)c2ccccc2c1=O` stands 39% (active); under `CN1C(C(=O)Nc2ccc(OC(F)(F)F)cc2)=CC(c2ccc3c(c2)OCO3)=NS1(=O)=O`, 80% (inactive); under `Cc1ccc(NC(=O)CCNS(=O)(=O)c2cccs2)cc1F`, 63% (inactive).
Under `CCSc1ncc(Cl)c(C(=O)Nc2c(C(=O)Nc3ccc(Cl)cc3)oc3ccccc23)n1` stands 105% (inactive); under `Cc1ccc(-n2ncc(C(=O)N3CCN(C4CCCCC4)CC3)c2C2CCN(C(=O)OC(C)(C)C)CC2)cc1C`, 85% (inactive).
Under `Cc1cccc(NC(=O)Nc2ccc(Br)cc2)n1` stands 126% (inactive).
`CC(C)c1ccc(OC(=O)c2cc(-c3ccc4c(c3)OCCO4)on2)cc1`: the survival is 8% (active).
Under `O=C(Cn1cc(SCc2ccc(C(F)(F)F)cc2)c2ccccc21)N1CCCC1` stands 55% (inactive).
Regarding `Cc1ccc(-c2nc3c(cnn3-c3ccccc3)c(=O)n2-c2cccc(Cl)c2)cc1`, the survival is 33% (active).
Under `CCN(CC)c1ccc(NC(=O)CN2C(=O)c3cccnc3Sc3ccccc32)c(C)c1` stands -2% (active).
